{"source": "paper PMC4336329", "about": "(PLoS ONE, 2015)", "note": "In all, about 310,000 compounds went through this assay and about 14,000 (4.5%) showed an effect of 50% or more. Effects have a minus sign here. The sample holds strong results, similar compounds and a random draw of the others, so the mix is not that of the screen.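 Further: peak tail current of the secondary pulse compared with the same well before compound.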", "data": [{"biological_target": "human ether-à-go-go-related gene (hERG) potassium channel (human, UniProt Q12809)", "sequence (Q12809 whole entry, looked up)": "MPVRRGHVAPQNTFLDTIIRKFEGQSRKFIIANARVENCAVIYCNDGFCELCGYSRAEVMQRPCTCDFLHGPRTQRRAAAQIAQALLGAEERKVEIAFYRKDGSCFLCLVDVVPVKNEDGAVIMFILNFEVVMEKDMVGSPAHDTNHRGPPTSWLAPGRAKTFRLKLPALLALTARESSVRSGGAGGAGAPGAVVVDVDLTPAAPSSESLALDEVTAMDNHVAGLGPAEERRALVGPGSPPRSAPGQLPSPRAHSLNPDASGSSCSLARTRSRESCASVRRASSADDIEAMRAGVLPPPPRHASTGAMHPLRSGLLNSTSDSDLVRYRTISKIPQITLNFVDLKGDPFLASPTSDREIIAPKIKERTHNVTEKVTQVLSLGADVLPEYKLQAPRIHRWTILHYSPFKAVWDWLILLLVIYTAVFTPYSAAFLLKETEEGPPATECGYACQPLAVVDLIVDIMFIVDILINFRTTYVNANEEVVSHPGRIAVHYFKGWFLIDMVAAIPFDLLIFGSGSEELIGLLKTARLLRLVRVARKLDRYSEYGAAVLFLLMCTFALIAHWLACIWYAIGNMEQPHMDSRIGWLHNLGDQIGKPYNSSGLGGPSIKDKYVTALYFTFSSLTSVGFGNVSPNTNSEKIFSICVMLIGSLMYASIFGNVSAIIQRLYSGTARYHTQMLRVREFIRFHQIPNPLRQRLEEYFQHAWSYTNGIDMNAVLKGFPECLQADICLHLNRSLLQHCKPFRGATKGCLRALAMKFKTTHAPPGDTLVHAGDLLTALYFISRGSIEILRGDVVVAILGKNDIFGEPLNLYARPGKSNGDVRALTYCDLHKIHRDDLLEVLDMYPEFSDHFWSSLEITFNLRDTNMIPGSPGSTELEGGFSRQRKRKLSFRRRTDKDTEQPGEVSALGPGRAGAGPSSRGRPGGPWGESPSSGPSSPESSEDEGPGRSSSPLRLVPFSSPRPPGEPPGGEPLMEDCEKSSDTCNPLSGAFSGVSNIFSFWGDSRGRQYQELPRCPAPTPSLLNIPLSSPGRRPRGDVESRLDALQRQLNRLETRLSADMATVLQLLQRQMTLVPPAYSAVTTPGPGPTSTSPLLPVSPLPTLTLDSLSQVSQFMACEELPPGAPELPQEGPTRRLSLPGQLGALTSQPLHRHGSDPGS", "experiment": "primary screen, population patch clamp on CHO cells stably expressing hERG; higher = less effect of the substance", "units": {"hERG current change (%, negative = inhibition) at 10uM": "%"}, "values": [{"smiles": "O=S(=O)(Nc1nc2ccccc2s1)c1ccc(Br)s1", "hERG current change (%, negative = inhibition) at 10uM": -5.3}, {"smiles": "Cc1ccc(-n2c(SCc3ccc(C#N)cc3)nnc2-c2ccccn2)cc1", "hERG current change (%, negative = inhibition) at 10uM": -48.7}, {"smiles": "O=C(O)C(=O)O.O=[N+]([O-])c1cccc(OCCN2CCC(Cc3ccccc3)CC2)c1", "hERG current change (%, negative = inhibition) at 10uM": -71.1}, {"smiles": "Cc1ccccc1-c1ncc(CN2CCC(CO)(CCCc3ccccc3)CC2)cn1", "hERG current change (%, negative = inhibition) at 10uM": -10.9}, {"smiles": "N#Cc1nc(-c2ccccc2F)oc1NCc1cccc2c1OCO2", "hERG current change (%, negative = inhibition) at 10uM": -24.9}, {"smiles": "O=C(NCCCn1ccnc1)c1nn2c(C(F)(F)F)cc(-c3ccccc3)nc2c1Cl", "hERG current change (%, negative = inhibition) at 10uM": -29.6}, {"smiles": "COc1ccc(-c2nc(Cn3c(SCc4ccccc4F)nc4ccncc43)c(C)o2)cc1", "hERG current change (%, negative = inhibition) at 10uM": 4.5}, {"smiles": "COc1ccc(Br)cc1CN1CCN(CCO)CC1", "hERG current change (%, negative = inhibition) at 10uM": -0.9}, {"smiles": "Cc1ccc(OCCN2CCN(C(=O)CCC(=O)Nc3nnc(CC(C)C)s3)CC2)cc1", "hERG current change (%, negative = inhibition) at 10uM": -43.5}, {"smiles": "O=C(COc1ccc(Br)cc1)Nc1ccc(N2CCOCC2)cc1N1CCOCC1", "hERG current change (%, negative = inhibition) at 10uM": -7.56}, {"smiles": "CCN1CCN(c2c(C(=O)c3ccc(OC)cc3)cnc3ccccc23)CC1", "hERG current change (%, negative = inhibition) at 10uM": -80.3}, {"smiles": "CCOc1ccc(NC(=O)C2CCCN2S(=O)(=O)c2ccc3c(c2)C(C)(C)C(=O)N3C)cc1", "note": "(stereo not drawn)", "hERG current change (%, negative = inhibition) at 10uM": -6.75}, {"smiles": "CCOC(=O)N1CCN(c2nc(C)c3c(n2)CCCC3=O)CC1", "hERG current change (%, negative = inhibition) at 10uM": 7.97}, {"smiles": "Cc1cccc2cc(CN(CCCO)C(=O)Nc3ccccc3Cl)c(=O)[nH]c12", "hERG current change (%, negative = inhibition) at 10uM": 5.32}, {"smiles": "C=CCNC(=O)C1CCN(S(C)(=O)=O)CC1", "hERG current change (%, negative = inhibition) at 10uM": -0.873}, {"smiles": "COCc1c(C(=O)Nc2nc(C)cs2)oc2ccccc12", "hERG current change (%, negative = inhibition) at 10uM": -2.57}, {"smiles": "O=C(CN(Cc1ccccc1)S(=O)(=O)c1ccc(Br)cc1)NCC1CCCO1", "note": "(stereo not drawn)", "hERG current change (%, negative = inhibition) at 10uM": -77.2}, {"smiles": "CS(=O)(=O)N1CCN(c2ccc(NC(=O)COc3ccccc3)cc2)CC1", "hERG current change (%, negative = inhibition) at 10uM": 0.0465}, {"smiles": "Cc1cc(C)cc(NC(=O)C2CCCN2S(=O)(=O)c2ccc3c(c2)C(C)(C)C(=O)N3C)c1", "note": "(stereo not drawn)", "hERG current change (%, negative = inhibition) at 10uM": -38.7}, {"smiles": "Cc1cc(C)cc(N=C2NC(=O)/C(=C/c3cccs3)S2)c1", "hERG current change (%, negative = inhibition) at 10uM": 14.7}, {"smiles": "Cc1ccc(NC(=O)COC(=O)Cn2c(C)csc2=O)cc1C", "hERG current change (%, negative = inhibition) at 10uM": 2.05}, {"smiles": "CC(=O)O.Cc1ccc(C2C(C(=O)c3cccs3)=C(O)C(=O)N2c2ccc(S(N)(=O)=O)cc2)cc1", "note": "(stereo not drawn)", "hERG current change (%, negative = inhibition) at 10uM": 16.5}, {"smiles": "COc1ccc(C(=O)Nc2ccnn2C2CCN(Cc3ccccn3)CC2)cc1", "hERG current change (%, negative = inhibition) at 10uM": 5.54}, {"smiles": "CC(C)CNC(=S)NC(=O)c1ccc(Cl)cc1Cl", "hERG current change (%, negative = inhibition) at 10uM": 3.88}]}]}
